# Experimental data published in PubChem BioAssay AID2284116 (EPA ToxCast).
# Active and inactive are the calls of the source. The calls were made as follows: active = hit-call score of the fitted dose curve at least 0.9, where 1 is the maximum; inactive = score below 0.9.
# Biological target: human Matrix Metallopeptidase 9 (MMP9), MMP9 (gene 4318) (UniProt P14780)
# Test: ERF_FR_ENZ_hMMP9: Eurofins (ERF) Enzymatic LeadHunter Assay for human Matrix Metallopeptidase 9 (MMP9)
# Description: ERF_FR_ENZ_hMMP9 is a biochemical, single-readout assay that uses extracted gene-proteins in a cell-free assay. Measurements were taken 1.5 hour after chemical dosing in a 96-well plate. See MMP9 Human Matrix Metallopeptidase Enzymatic Assay, Cerep.ERF_FR_ENZ_hMMP9 is an assay component calculated from the ERF_FR_ENZ_hMMP9 assay. It is designed to measure enzyme activity using a type of enzyme reporter as detected by fluorescence intensity with fluorimetry technology.Data from the assay component ERF_FR_ENZ_hMMP9 was analyzed at the assay endpoint, ERF_FR_ENZ_hMMP9, in the positive analysis fitting direction relative to DMSO as the negative control and baseline of activity. Using a type of enzyme reporter, loss-of-signal activity can be used to understand changes in enzymatic activity as they relate to gene MMP9. To generalize the intended target to other relatable targets, this assay endpoint is annotated to the protease intended target family, where the subfamily is matrix metallopeptidase.
# […] are incubated for 60 minutes at room tempreature with Mca-PLGL-Dap(Dnp)-AR-NH2 (7.5 uM) as sunstrate and […] as control inhibitor. Test Sample Requirements: Minimum for 1) Screen: 60 ul of 10 mM stock -OR- 1 mg (pre-weighed) for 10 uM final testing. 2) Dose Response: 90 ul of 10 mM stock -OR- 1 mg (pre-weighed) for a top concentration at 10 uM.
# human Matrix Metallopeptidase 9 (MMP9), MMP9 (gene 4318), sequence (P14780 whole entry, looked up): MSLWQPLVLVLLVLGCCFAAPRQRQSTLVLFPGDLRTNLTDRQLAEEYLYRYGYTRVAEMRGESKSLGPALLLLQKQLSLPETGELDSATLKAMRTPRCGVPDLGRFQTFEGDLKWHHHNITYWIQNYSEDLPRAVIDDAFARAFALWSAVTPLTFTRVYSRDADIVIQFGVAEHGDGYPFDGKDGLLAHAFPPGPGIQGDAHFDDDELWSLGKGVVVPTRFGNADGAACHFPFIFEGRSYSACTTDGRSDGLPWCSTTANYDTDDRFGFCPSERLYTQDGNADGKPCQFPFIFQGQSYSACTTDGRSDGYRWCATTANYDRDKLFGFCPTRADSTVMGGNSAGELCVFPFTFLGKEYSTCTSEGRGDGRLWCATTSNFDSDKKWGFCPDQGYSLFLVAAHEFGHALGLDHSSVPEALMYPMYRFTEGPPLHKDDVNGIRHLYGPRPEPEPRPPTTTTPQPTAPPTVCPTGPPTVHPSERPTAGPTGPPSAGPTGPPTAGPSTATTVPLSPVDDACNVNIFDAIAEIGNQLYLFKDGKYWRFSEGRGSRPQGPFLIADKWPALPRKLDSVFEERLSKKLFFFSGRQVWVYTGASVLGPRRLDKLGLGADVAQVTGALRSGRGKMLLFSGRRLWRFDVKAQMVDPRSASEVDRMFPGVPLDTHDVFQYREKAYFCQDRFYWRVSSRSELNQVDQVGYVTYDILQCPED
row,SMILES,outcome
1,O=C(/C=C/c1ccc(O)cc1)CC(=O)/C=C/c1ccc(O)cc1,inactive
